This is a sample that favours compounds with a hit; in the whole collection about 7.3% have one here.
NPC1 promoter act: activators of NPC1 promoter. Huh7 NPC1 promoter luciferase reporter, 24 h. Potency, µM (series often up to 9.22 µM), for the others: top-dose activation, most hits filed as activators. hit rate 2.4% among 320,000. AID 485313; note: % of control where 0% means no effect; nearly all actives have a fitted effect of over 60% in size
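NPC1 promoter–luciferase Huh7 cells; 24 h compound; luminescence.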
SMN2 splice up: increases expression of the SMN2 splice variant. AID 1458. hit rate 2.8% among 210,000. HEK293 SMN2-luciferase splicing reporter, luminescence, 30-36 h. Potency, µM (titrated, usually from 46.1 µM), without a hit: top-dose activity change, positive = activation, hits mostly activators; note: % of control where 0% means no effect; nearly all actives have a fitted effect of over 55% in size
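qHTS luciferase splicing reporter: luminescence rises when SMN2 exon 7 is included in transfected HEK293 cells. Compound exposure lasted 30-36 h at 37C, with 4.5 mM final sodium butyrate as control, followed by a ONE-Glo read.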
FLuc counter: firefly luciferase modulation, counter-screen for miR-21 project; P08659; purified FLuc, Km substrates, luminescence inhibition; Potency, µM (titrated, usually from 57.5 µM), inactives show at the highest dose activity change, negative = inhibition, most hits filed as inhibitors; hit rate 6.9% among 360,000;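 note: plate controls were vehicle for no effect and reference inhibitor for full effect; nearly all actives have a fitted effect of over 55% in size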
Target sequence (P08659 whole entry, looked up): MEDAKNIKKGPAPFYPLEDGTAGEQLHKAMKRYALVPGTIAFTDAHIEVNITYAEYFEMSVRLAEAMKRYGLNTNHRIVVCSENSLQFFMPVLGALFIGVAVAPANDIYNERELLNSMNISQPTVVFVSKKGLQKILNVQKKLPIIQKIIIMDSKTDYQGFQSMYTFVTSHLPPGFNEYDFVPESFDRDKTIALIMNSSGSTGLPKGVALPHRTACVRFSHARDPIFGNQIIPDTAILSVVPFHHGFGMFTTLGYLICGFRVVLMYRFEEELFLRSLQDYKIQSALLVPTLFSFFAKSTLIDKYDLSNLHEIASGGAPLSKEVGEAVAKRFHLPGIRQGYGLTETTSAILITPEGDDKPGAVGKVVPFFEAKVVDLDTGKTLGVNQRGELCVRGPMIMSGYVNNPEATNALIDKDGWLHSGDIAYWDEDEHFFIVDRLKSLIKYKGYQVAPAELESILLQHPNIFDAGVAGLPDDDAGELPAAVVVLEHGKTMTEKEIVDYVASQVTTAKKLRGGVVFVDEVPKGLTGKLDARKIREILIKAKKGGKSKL
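Biochemical qHTS of compounds, final roughly 60 µM downward over six points, against 10 nM purified firefly luciferase using Km concentrations of substrates (10 uM D-luciferin, 10 uM ATP) in Tris acetate pH 7.5 buffer; luminescence output.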
ELG1 genotox: genotoxicity induction in ELG1-luciferase HEK293T cells; Potency, µM (top dose mostly 46 µM), without a hit: at the highest dose activity change, positive = activation, usual class: activators; HEK293T ELG1-luciferase reporter, luminescence, 16 h; hit rate 1.3% among 330,000; note: % of control where 0% means no effect; nearly all actives have a fitted effect of over 60% in size
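Luminescence read-out: rising ELG1-luciferase signal, reflecting elevated ELG1 protein under genetic stress, flags genotoxic compounds. Cells were treated for 16 hr at 37 °C before ONE-Glo detection.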
Rab9 promoter act: activators of Rab9 promoter. Huh7 Rab9 promoter-luciferase reporter, luminescence, 24 h. Potency, µM (titrated, usually from 9.22 µM), for the others: top-dose activation, negative = inhibition, usual class: activators. hit rate 2.8% among 320,000. AID 485297; note: % of control where 0% means no effect; nearly all actives have a fitted effect of over 60% in size
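Stable Rab9-luc Huh7, 1500 cells/well, 2 h settle; cmpd in DMSO, 24 h, 37 °C/5% CO2; luciferase reagent 10 min RT; luminescence.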
Luc counter: blocks Kinase-Glo luciferase, a counter-screen artifact; Kinase-Glo luciferase, ATP luminescence, 8 min; Potency, µM (doses to about 38.3 µM), without a hit: at the top dose activity change, negative = inhibition, hits mostly inhibitors; hit rate 0.28% among 200,000; AID 1379; note: % is set by controls: 0 for no effect and ±100 for the full control effect; nearly all actives have a fitted effect of over 60% in size
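Compound is pinned into ATP-containing buffer (10 uM ATP, imidazole pH 7.2, 7 mM MgCl2). Kinase-Glo luciferase reagent is then added. Light output is recorded following an 8-min room-temperature incubation.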
Active calls of the source: *; ? = inconclusive; nt = no result given; [ ] = remark or other dose. Calls come from the whole dose curve; as a rule, active = well fitted curve in the direction sought with a large enough effect; inconclusive = small, poorly fitted or top-dose-only effect, or another doubt; inactive = no such curve, though single readings can be large; an effect the other way counts as inactive or inconclusive. Potency is the fitted concentration of half-maximal effect.

SMILES	NPC1 promoter act	SMN2 splice up	FLuc counter	ELG1 genotox	Rab9 promoter act	Luc counter
C=C(C)CNC(=O)CCc1nnc(Cc2cccc(C(F)(F)F)c2)o1	20%	11µM*	21µM*	18µM*	?	-2%
COc1cccc(N2CCN(c3ncc4c(n3)CCN(Cc3ccc(Br)cc3)C4)CC2)c1	nt	nt	5%	nt	nt	nt
COc1cc(NC(=O)c2ccc(NC(=O)N3CCSc4ncccc43)cc2)cc(OC)c1	nt	nt	-10%	nt	nt	nt
O=C(NC(=S)Nc1ccc2c(c1)OCCO2)c1ccco1	?	nt	1.7µM*	?	1µM*	nt
CCCCNC(=O)c1nn(-c2ccc(C)cc2)c(=O)c2c1c1ccccc1n2C	nt	-5%	-5%	nt	nt	nt
C/C(=N/NC(=O)c1ccccn1)c1ccc(O)cc1	3.5µM*	nt	24µM*	16µM*	2.8µM*	nt
Cc1ccc(Cl)cc1Nc1nn2c(=O)c3ccc(C(=O)NC(C)c4ccccc4)cc3nc2s1 (configuration not stated)	nt	nt	-4%	nt	nt	nt
CCOc1ccc(CCNC(=O)CCSCc2ccc(Cl)cc2)cc1OCC	nt	nt	0%	nt	nt	nt
COC(=O)c1sccc1NC(=O)Nc1ccc(C)c(C)c1	2%	nt	0.48µM*	2.3µM*	?	nt
CCC(=O)N1CCc2cc(Br)cc(S(=O)(=O)CCC(=O)N3CCN(c4ccccc4F)CC3)c21	nt	-4%	-11%	nt	nt	nt
C/C(=N\Nc1ccc(F)cc1F)c1ccc(F)cc1	-3%	3%	?	6%	2%	2%
CN(c1ccc(C(=O)Nc2ccc3c(c2)OCCO3)cc1)S(C)(=O)=O	2.2µM*	11µM*	7.6µM*	?	1.6µM*	-12%
NC(=S)N=Nc1ccc(NN=C(N)N)cc1	-2%	nt	21µM*	-5%	4%	nt
CCOC(=O)/C(C#N)=C/Nc1ccsc1C(C)=O	0%	nt	?	8%	1%	nt
COc1cc(/C=N/Nc2nc(-c3ccc(S(=O)(=O)N(C)C)cc3)cs2)ccc1O	-10%	nt	3.4µM*	-25%	-9%	nt
COc1cccc(C(=O)OCC(=O)NCc2ccc3c(c2)OCO3)c1OC	nt	nt	nt	0%	nt	nt
Cc1ccc(-n2ncc3c(N4CCN(C)CC4)ncnc32)cc1C	nt	nt	4.3µM*	nt	nt	nt
Nc1ccc(C(=O)Nc2cccc(NC(=O)c3ccc(N)cc3)c2)cc1	4%	nt	11µM*	7%	21%	nt
CN(c1ccccc1C(=O)Nc1ccc2c(c1)OCCO2)S(C)(=O)=O	-1%	-9%	2%	1%	10%	2%
Cc1ccc2oc(-c3ccc(NC(=O)CCC(=O)O)cc3)nc2c1	nt	11µM*	2.4µM*	nt	nt	nt
CCOC(=O)c1sc(/N=C/c2c(O)ccc3ccccc23)cc1C	3%	-34%	19µM*	0%	2%	-2%
Oc1ccc(CNCc2ccc3c(c2)OCO3)c2cccnc12	2%	nt	-1%	nt	-1%	nt
O=C(NCCc1ccccc1)c1cc(-c2ccc(Cl)c(Cl)c2)on1	nt	7%	2%	nt	nt	nt
COc1ccc(NC(=O)Cn2c(=O)n(C(C)C)c(=O)c3oc4ccccc4c32)cc1Cl	nt	nt	0%	nt	nt	nt
O=C(N/N=C/c1cn(-c2ccccc2)nc1-c1ccc(F)cc1)c1ccc2c(c1)OCO2	4%	8%	4.3µM*	-3%	0%	0%
SMILES	NPC1 promoter act	SMN2 splice up	FLuc counter	ELG1 genotox	Rab9 promoter act	Luc counter
O=C(O)Cc1ccc(N=Cc2c(O)ccc3ccccc23)cc1	-3%	16%	?	-2%	-1%	-1%
Cc1ccccc1OCc1ccc(-c2nc(C#N)c(NCCCN(C)C)o2)o1	nt	nt	2%	nt	nt	nt
CCc1nnc(NC(=O)CSCc2cc(=O)c3ccc(C)cc3[nH]2)s1	nt	nt	-8%	nt	nt	nt
Cc1ccc(S(=O)(=O)Nc2ccc3c(c2)n(C)c(=O)n3C)c(C)c1	-1%	nt	-8%	?	-8%	0%
CCN(CC)c1ccc(/C=C(/C#N)C(=O)NCc2ccccc2)o1	23%	nt	24µM*	15%	?	-2%
O=C(N/N=C/c1cn(-c2ccccc2)nc1-c1cc2ccccc2o1)c1ccccc1Br	3.2µM*	4.5µM*	15µM*	?	?	6%
COc1ccc(N=Cc2c(O)cc(C)oc2=O)cc1	-6%	2%	12µM*	6%	1%	-16%
Cn1c2ccccc2c(=O)c2ccc(C#Cc3ccccn3)cc21	16%	nt	-17%	15%	22%	nt
Cc1ccnc(NC(=O)CCNC(=O)c2ccc(Cl)cc2)c1	4%	nt	1%	11%	-3%	nt
Cn1cc(Cl)c(C(=O)Nc2nc3ccc([N+](=O)[O-])cc3s2)n1	?	nt	1.2µM*	5%	?	-3%
C/C(=N\NC(=O)c1c(Cl)cnn1C)c1cccc(NC(=O)C(C)C)c1	-3%	-10%	?	-3%	-7%	3%
CCc1ccc(OCC(=O)Nc2ccncc2)c(Br)c1	1%	nt	3.4µM*	?	0%	nt
Cc1ccc(-c2cc(N)n(-c3ccccc3)n2)cc1	1.1µM*	11µM*	1.7µM*	?	2.8µM*	?
Cc1cc(C(=O)CSc2ccc3c(c2)OCCO3)c(C)n1C1CC1	?	?	11µM*	?	2.8µM*	-2%
CC(C)C(=O)N/N=C/c1ccc(OCc2ccccc2)cc1	2%	-6%	-14%	4%	1%	-1%
O=C(NC(=S)NC1CCCCCC1)c1cncc(Br)c1	?	16µM*	?	?	20%	2%
Cc1cccc(NC(=O)Cn2cc(C(=O)C3CCCCC3)c3ccccc32)c1	nt	-8%	-2%	nt	nt	nt
Cc1ccc(NC(=O)c2cnccn2)cc1	2.5µM*	6.3µM*	?	?	3.2µM*	-19%
CCc1ccc(OCc2nnc(SCC(=O)NC3CCCCC3)o2)cc1	-1%	nt	11µM*	2%	1%	nt
CC(C)(C)C(=O)CSc1nc2ccsc2c(=O)n1Cc1ccccc1Cl	nt	nt	-5%	nt	nt	nt
Cc1ccnc(NC(=O)c2ccc(Cl)s2)c1	3.2µM*	nt	7.6µM*	?	1.6µM*	nt
COC(=O)c1cn(-c2ccccc2)nc1-c1ccc(OC)c(OC)c1	5%	nt	21µM*	-1%	0%	nt
CC(=O)c1c(C)[nH]c(C(=O)OCc2ccccc2)c1C	?	?	15µM*	18µM*	?	-3%
CCc1nc2oc3ccccc3c(=O)c2cc1C(=O)OC	3.2µM*	nt	13µM*	?	3.5µM*	nt
Cc1ccc2c(c1)C(c1ccncc1)=NNC(c1ccccc1)=N2	?	nt	17µM*	7%	2.8µM*	-19%

Screening data as filed in PubChem.
